# Results published in PubChem BioAssay (NCATS).
# Values joined by “and” are separate entries in the source; they are usually repeats but may differ in a detail not shown here. Identical values can stand only once. Records with an inconclusive call do not appear. Entries that show only a call come without a potency. Active and inactive are the calls of the source. Unless noted, calls follow the shape of the dose curve; as a rule, active = well fitted curve in the direction sought with a large enough effect; inconclusive = small, poorly fitted or top-dose-only effect, or another doubt; inactive = no such curve, though single readings can be large; an effect the other way counts as inactive or inconclusive.
# What was measured:
# [1] = target: Cytochrome P450 3A4 (Homo sapiens) (UniProt P08684); assay: qHTS Assay for Activators of Cytochrome P450 3A4 (AID 885); settings: recombinant CYP3A4, Luciferin-PPXE luminescence, 60 min; series mostly up to 57.1 µM; also: nearly all actives have a fitted effect of over 65% in size
# Chain of Cytochrome P450 3A4 (Homo sapiens) (P08684 whole entry, looked up): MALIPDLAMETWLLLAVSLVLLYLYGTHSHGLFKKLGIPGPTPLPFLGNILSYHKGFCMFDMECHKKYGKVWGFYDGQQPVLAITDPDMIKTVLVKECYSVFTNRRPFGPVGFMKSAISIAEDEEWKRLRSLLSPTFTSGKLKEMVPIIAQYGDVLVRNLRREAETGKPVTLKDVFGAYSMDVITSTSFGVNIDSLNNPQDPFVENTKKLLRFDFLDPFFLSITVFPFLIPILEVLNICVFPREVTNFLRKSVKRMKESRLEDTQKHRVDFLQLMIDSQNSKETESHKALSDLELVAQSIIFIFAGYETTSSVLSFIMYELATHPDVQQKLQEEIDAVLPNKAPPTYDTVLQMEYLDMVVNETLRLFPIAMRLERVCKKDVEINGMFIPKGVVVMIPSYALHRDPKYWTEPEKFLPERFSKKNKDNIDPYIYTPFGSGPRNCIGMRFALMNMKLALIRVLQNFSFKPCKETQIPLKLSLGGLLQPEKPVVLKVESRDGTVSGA
# In short: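 20nM CYP3A4 + 25uM Luciferin-PPXE (=KM), 200mM KPO4; cpd 10 min RT; NADPH regen, 60 min RT; stop w/ detection buffer, 20 min; luminescence. Normalized to 57 uM ketoconazole.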
# [2] = Confirmation and Secondary Assay for Modulators of Hemoglobin Beta Chain Splicing at IVS2 654 locus (AID 910); settings: HeLa EGFP-654 splicing reporter, GFP fluorescence, 48 h; series mostly up to 46.1 µM;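 also: per-well total GFP intensity by laser scanning cytometry after 2-day treatment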
# In short: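 HeLa cells stably carrying EGFP interrupted by mutant beta-globin IVS2-654 intron (CMV-driven) were treated with compound for 2 days at 37C; corrected splicing was scored as total peak GFP intensity per well (488 nm excitation, 500-520 nm emission).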
# [3] = Confirmation and Secondary Assay for Modulators of Hemoglobin Beta Chain Splicing at IVS2 705 locus (AID 930); settings: HeLa EGFP-705 splicing reporter, GFP fluorescence, 48 h; series mostly up to 46.1 µM;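 also: HeLa cells stably expressing the EGFP-705 splicing reporter; GFP fluorescence per well restored by corrected splicing of the IVS2-705 intron in EGFP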
# In short: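 Assay measures total GFP intensity per well in HeLa EGFP-705 cells after 2 days with compound; mis-splicing normally truncates EGFP, so fluorescence indicates corrected splicing.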
# [4] = qHTS Assay for Lipid Storage Modulators (AID 1519; calls by dose curve); settings: Drosophila S3 cells, BODIPY lipid droplet/cell ratio, laser cytometry, cells loaded with oleic acid; for activity change, negative = inhibition: at 57.5 µM (top of the series)
# In short: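 Cells seeded at 5,000 per well were treated with compounds over a concentration series and loaded with oleic acid (400 uM, as added). Lipid droplet fluorescence (488 nm excitation, 500-530 nm channel) was read by laser-scanning cytometry and normalized to 20 uM Triacsin C.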
# [5] = target: Ubiquitin carboxyl-terminal hydrolase 1 (Homo sapiens) (UniProt O94782); assay: Inhibitors of USP1/UAF1: Pilot qHTS (AID 504865); settings: purified USP1/UAF1, Ub-rhodamine cleavage fluorescence; series mostly up to 114 µM;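 also: rhodamine fluorescence freed from ubiquitin-rhodamine substrate followed over time; top concentration of the series differs between compounds; nearly all actives have a fitted effect of over 35% in size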
# Chain of Ubiquitin carboxyl-terminal hydrolase 1 (Homo sapiens) (O94782 whole entry, looked up): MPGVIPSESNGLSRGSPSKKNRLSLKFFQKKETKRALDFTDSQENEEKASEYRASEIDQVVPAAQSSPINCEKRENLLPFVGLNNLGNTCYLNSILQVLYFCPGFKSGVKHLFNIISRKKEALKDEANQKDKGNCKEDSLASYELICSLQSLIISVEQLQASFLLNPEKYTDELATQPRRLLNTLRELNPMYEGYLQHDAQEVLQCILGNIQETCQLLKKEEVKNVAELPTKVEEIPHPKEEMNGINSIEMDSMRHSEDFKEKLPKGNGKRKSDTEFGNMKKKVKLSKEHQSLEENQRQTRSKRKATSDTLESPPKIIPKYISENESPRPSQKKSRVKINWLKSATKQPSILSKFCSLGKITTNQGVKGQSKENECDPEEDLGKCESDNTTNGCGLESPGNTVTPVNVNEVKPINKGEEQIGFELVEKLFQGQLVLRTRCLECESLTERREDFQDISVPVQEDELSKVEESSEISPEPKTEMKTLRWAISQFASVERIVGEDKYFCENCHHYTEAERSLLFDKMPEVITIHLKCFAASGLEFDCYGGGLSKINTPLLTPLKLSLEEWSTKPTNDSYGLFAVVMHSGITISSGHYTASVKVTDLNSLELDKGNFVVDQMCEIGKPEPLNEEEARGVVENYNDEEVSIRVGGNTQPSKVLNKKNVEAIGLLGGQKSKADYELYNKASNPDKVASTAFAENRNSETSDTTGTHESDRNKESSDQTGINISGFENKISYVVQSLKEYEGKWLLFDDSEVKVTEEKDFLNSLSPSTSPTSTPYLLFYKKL
# In short: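 USP1/UAF1 complex at 1 nM preincubated 15 min at room temperature with compound, then Ub-Rho substrate added at 150 nM final. Fluorescence (480/540 nm) read kinetically in 50 mM HEPES pH 7.8, 0.5 mM EDTA, 1 mM TCEP, 0.1 mg/ml BSA, 0.01% Tween-20.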
# [6] = target: Cytochrome P450 3A4 (Homo sapiens) (UniProt P08684); assay: qHTS Assay for Inhibitors and Substrates of Cytochrome P450 3A4 (AID 884); settings: recombinant CYP3A4, Luciferin-PPXE luminescence; series mostly up to 57.1 µM; also: nearly all actives have a fitted effect of over 50% in size; also: potency is read from the fitted curve at half-maximal effect
# In short: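 20 nM human CYP3A4 with 25 uM Luciferin-PPXE (at KM) in 200 mM KPO4, preincubated 10 min with compound; NADPH regeneration started a 60 min RT reaction. Luciferin detected by luminescence, normalized to 57 uM ketoconazole as full inhibition.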
# [7] = target: DNA dC->dU-editing enzyme APOBEC-3G (Homo sapiens) (UniProt Q9HC16); assay: qHTS for inhibitors of Vif-A3G interactions: Validation (AID 588379); settings: Vif-A3G protein interaction assay; series mostly up to 46.1 µM
# Chain of DNA dC->dU-editing enzyme APOBEC-3G (Homo sapiens) (Q9HC16 whole entry, looked up): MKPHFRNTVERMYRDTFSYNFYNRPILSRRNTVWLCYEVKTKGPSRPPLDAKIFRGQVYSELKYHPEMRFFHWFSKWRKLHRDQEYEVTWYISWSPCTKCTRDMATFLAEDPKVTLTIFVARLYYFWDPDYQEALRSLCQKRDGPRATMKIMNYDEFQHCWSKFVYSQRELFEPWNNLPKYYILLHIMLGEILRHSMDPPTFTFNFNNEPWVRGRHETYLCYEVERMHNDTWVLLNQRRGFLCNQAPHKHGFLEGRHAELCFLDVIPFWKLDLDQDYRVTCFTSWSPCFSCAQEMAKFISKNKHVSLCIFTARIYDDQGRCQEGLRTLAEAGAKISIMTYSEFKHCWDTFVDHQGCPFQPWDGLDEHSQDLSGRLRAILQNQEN
# In short: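 HeLa cells stably expressing Vif and A3G-eYFP, 700 cells/well, incubated overnight at 37 deg C, then exposed to compound overnight at 37 deg C. Inhibition of Vif-mediated degradation read as increased yellow fluorescence (Ex 488/Em 500-530) by laser-scanning cytometry.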
# [8] = measured here: cell count channel max response
# [9] = measured here: lipid channel max response
Structure (SMILES),Potency [1],Potency [2],Potency [3],"activity change, negative = inhibition [4]","max response [4, 8]","max response [4, 9]",Potency [5],Potency [6],outcome [7]
C/C=C(\C)C(=O)OC1CC(OC(C)=O)[C@@]2(C(=O)OC)COC3C2[C@@]12CO[C@](O)(C(=O)OC)C2[C@](C)(C12OC1(C)C1CC2OC2OC=C[C@]21O)C3O (stereo partly drawn),inactive,inactive,inactive,-3.34% (inactive),-9.57%,-10.6%,inactive,,
CC(=O)C1CCC2C3CCC4CC(O)CCC4(C)C3CC(O)C12C (stereo not drawn),,inactive,inactive,-2.59% (inactive),3.25%,2.61%,inactive,inactive,
CC1C(=O)OC2C1CC[C@@]1(C)C=CC(=O)[C@@]3(C)O[C@@]213 (stereo partly drawn),inactive,inactive,inactive,3.63% (inactive),-6.2%,2.49%,inactive,,
FC(F)(F)c1cccc(N2CCNCC2)c1,,inactive,inactive,4.68% (inactive),-7.45%,-3.82%,inactive,inactive,
O=C(O)c1nn(Cc2ccc(Cl)c(Cl)c2)c2ccccc12,,inactive,inactive,4.27% (inactive),10.4%,16.9%,inactive,inactive,
CN1C2CC3CC1C(O3)C2O (stereo not drawn),,inactive,inactive,1.96% (inactive),-4.71%,-5.52%,inactive,inactive,
CC1(C)C(O)CC(O)[C@]2(C)C1CC(O)[C@]1(C)C2CC[C@@]2(C)C(c3ccoc3)CC3OC312 (stereo partly drawn),inactive,inactive,inactive,-10.5% (inactive),-11.5%,-19.8%,inactive,,
CC(N)[C@H](O)c1ccccc1 (stereo partly drawn),,inactive,inactive,2.72% (inactive),12.8%,19.5%,inactive,inactive,
C[C@@]12CCC(Cl)C[C@H]1CCC1C2CC[C@]2(C)C(=O)CCC12 (stereo partly drawn),,inactive,inactive,8.24% (inactive),9.07%,21.6%,inactive,inactive,
COc1cc(OC)c2c(c1)OC(c1ccc(OC)c(OC)c1)C(O)C2 (stereo not drawn),,inactive,inactive,10.8% (inactive),10.1%,29.4%,inactive,inactive,
C/C=C(/C)C(=O)OC1CC[C@]2(C)C3CCC4[C@]5(O)CC(O)[C@]6(O)C(CN7CC(C)CCC7[C@]6(C)O)[C@]5(O)C[C@@]42O[C@]13O (stereo partly drawn),,inactive,inactive,5.46% (inactive),6.5%,12.3%,inactive,inactive,
COC1C(O)C(C)O[C@H](OC2CC[C@@]3(C=O)C4CC[C@]5(C)C(C6=CC(=O)OC6)CC[C@@]5(O)C4CC[C@@H]3C2)C1O (stereo partly drawn),,inactive,inactive,3.31% (inactive),21.5%,24.5%,inactive,inactive,
C[C@]12CCC3C(C=CC4=CC(=O)CC[C@]43C)C1CC[C@]2(O)CCC(=O)O (stereo partly drawn),,inactive,inactive,1.44% (inactive),28.8%,34.1%,inactive,inactive,
CCN1C[C@]2(COC)C(O)C[C@H](OC)[C@@]34C5C[C@]6(O)C(OC)C(O)[C@](OC(C)=O)(C5C6OC(=O)c5ccccc5)C(C(OC)C23)C14 (stereo partly drawn),,inactive,inactive,4.84% (inactive),13.6%,24%,inactive,inactive,
CC1O[C@@H](OC2CC[C@@]3(C=O)C4CC[C@]5(C)C(C6=CC(=O)OC6)CC[C@@]5(O)C4CC[C@]3(O)C2)C(O)C(O)C1O (stereo partly drawn),,inactive,inactive,2.77% (inactive),-0.564%,4.22%,inactive,inactive,
CCN1C[C@@]2(OC(=O)c3ccccc3NC(C)=O)CCC(OC)[C@@]34C5CC6C(OC)C[C@@](O)(C(CC23)[C@@H]14)C5(O)C6OC (stereo partly drawn),,inactive,inactive,4.73% (inactive),10.9%,17%,inactive,inactive,
CC1C(=O)OC2CCN3CC=C(COC(=O)[C@](C)(O)[C@]1(C)O)C23 (stereo partly drawn),,inactive,inactive,5.81% (inactive),-2.74%,4.32%,inactive,inactive,
CCC(C)C(=O)OC1C(O)C2C(CN3CC(C)CCC3[C@]2(C)O)C2C[C@]34O[C@@]5(O)C(OC(=O)C(C)(O)CC)CCC3(C)C5C(OC(C)=O)C(OC(C)=O)C4[C@@]21O (stereo partly drawn),,inactive,inactive,3.69% (inactive),17.1%,25.4%,inactive,,
CC1C(=O)OC2O[C@]3(C)CC[C@H]4C(C)CCC1[C@]24OO3 (stereo partly drawn),,inactive,inactive,8.3% (inactive),8.98%,23.7%,inactive,,
CNC(=O)O/N=C(/C)SC,,inactive,inactive,3.26% (inactive),16.3%,20.1%,inactive,,
O=C(NC(=O)c1ccccc1Cl)Nc1ccc(OC(F)(F)F)cc1,,inactive,inactive,8.39% (inactive),0.34%,9.8%,inactive,,
COc1cc2c(cc1OC)[C@]13CCN4CC5=CCOC6CC(=O)N2[C@@H]1[C@@H]6C5C[C@@H]43 (stereo partly drawn),,,,-2% (inactive),-11.3%,-11.3%,,inactive,inactive

Structure (SMILES),Potency [1],Potency [2],Potency [3],"activity change, negative = inhibition [4]","max response [4, 8]","max response [4, 9]",Potency [5],Potency [6],outcome [7]
O=c1ccc2cc(O[C@H]3OC(CO)C(O)C(O)C3O)c(O)cc2o1 (stereo partly drawn),,inactive,inactive,5.45% (inactive) and 5.34% (inactive),5.76% and 15.4%,15.3% and 32.6%,inactive,,
CC(=O)N1CC2CC(C1)c1cccc(=O)n1C2 (stereo not drawn),,,,-4.96% (inactive),-29.2%,-33.4%,,inactive,inactive
CNC(C)[C@H](O)c1ccccc1 (stereo partly drawn),,inactive,inactive,9.2% (inactive),21.5%,37.3%,inactive,,
CC(C)(O)C1C2OC(=O)C1[C@]1(O)CC3O[C@@]34C(=O)OC2[C@@]14C (stereo partly drawn),,inactive,inactive,4.81% (inactive),5.32%,12.9%,inactive,,
CC(=O)OC1C2C(OC(=O)Cc3ccccc3)C(C)CC2(OC(C)=O)C(=O)/C(C)=C/C2C(CC[C@@]13CO3)C2(C)C (stereo partly drawn),inactive,inactive,inactive,-0.982% (inactive),-2.07%,-2.51%,inactive,,
Nc1ncn[nH]1,inactive,inactive,inactive,11.2% (inactive),9.75%,23.5%,inactive,,
C[C@H]1C(=O)O[C@H]2CCN3CC=C(COC(=O)[C@](C)(O)[C@@]1(C)O)C23 (stereo partly drawn),,,,-4.35% (inactive),5.67%,3.38%,,inactive,inactive
O=c1cccc2n1CC1CNCC2C1 (stereo not drawn),inactive,inactive,inactive,8.73% (inactive),7.65%,18%,,,inactive
O=C1CC2OCC=C3CN4CC[C@@]56c7ccccc7N1C5C2C3CC46 (stereo partly drawn),,inactive,inactive,-0.509% (inactive),17.9%,21.5%,inactive,,
CC(=O)CC1CCCCN1 (stereo not drawn),,inactive,inactive,4.86% (inactive),11.3%,14.1%,inactive,,
O=c1ccc2cc(OC3OC(CO)C(O)C(O)C3O)c(O)cc2o1 (stereo not drawn),,,,-4.17% (inactive),-25.8%,-27.2%,,,inactive
O=c1cccc2n1CC1CC2CN(CCO)C1 (stereo not drawn),,,,3.63% (inactive),9.42%,15.7%,,inactive,inactive
CC1=C2C3OC(=O)[C@H](C)[C@H]3CC[C@@]2(C)C=CC1=O (stereo partly drawn),inactive,,,2.8% (inactive),25.6%,29.5%,,,inactive
CCC12CCCN3CCC4(c5ccc(OC)c(O)c5N(C(C)=O)C4CC1)C32 (stereo not drawn),inactive,,,-0.564% (inactive),14.6%,12.8%,,15.8 µM (active),inactive
COc1cc2c(cc1OC)C(C)NCC2 (stereo not drawn),,inactive,inactive,4.92% (inactive),20%,26%,,inactive,inactive
Oc1ccc2c3c1OC1C(O)CC[C@]4(O)C(C2)N(CC2CCC2)CC[C@]314 (stereo partly drawn),,inactive,inactive,-5.68% (inactive),13.5%,9.11%,inactive,,
C=C1C/C(=C/C)C(=O)O[C@@H]2CCN3CC=C(COC(=O)[C@]1(C)O)[C@@H]23,inactive,,,3.16% (inactive),6.54%,10.1%,,15.8 µM (active),inactive
CN1CCc2cc3c(cc2C1O)OCO3 (stereo not drawn),,inactive,inactive,7.6% (inactive),9.52%,18.6%,inactive,,
CC1CC(O)[C@]2(O)[C@]13CC(=O)OC[C@@]2(C)[C@@](C)(O)C(=O)C3 (stereo partly drawn),inactive,inactive,inactive,1.46% (inactive),13.4%,16.3%,inactive,,
CCOC(=O)C1C(C=C(C)C)C1(C)C (stereo not drawn),,inactive,inactive,2.84% (inactive),-1.43%,3.02%,inactive,,
COC1=CC2C3Cc4ccc(OC)c(O)c4[C@]2(CCN3C)CC1=O (stereo partly drawn),,inactive,inactive,4.04% (inactive),-5.63%,0.618%,inactive,,
